Experimental data published in the supplement of paper PMC10849652.
Of roughly 8,800 targets only a part is listed; those with a hit were picked by preference. About 0.5% of all pairs of compound and target were hits.

compound: Cc1nc(Nc2n[nH]c3c2CN(C(=O)N[C@H](CN(C)C)c2ccccc2)C3(C)C)c2sccc2n1; experiment: log2 fold change, soluble protein after heating vs DMSO (PISA); higher = thermal stabilisation; K562 lysate, 10 uM; active = over 0.2 and 3.5 SD of the protein, either way, in both replicates (recomputed)
In short: (§1)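 A 30 min treatment with 10 μM compound was applied to crude K562 extract at 1 mg/mL protein in PBS pH 7.4 with 1 mM MgCl2. Heating for 3 min spanned 48°C-58°C, after which aliquots were pooled, adjusted to 0.5% NP-40 at 4°C and spun at 21,000xg for 90 min. TMTpro 16plex LC-MS/MS of the supernatant, with channel sums equalised, gave values recorded as log-two fold change in thermal stability against solvent controls, from duplicates.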

UniProt P43246, sequence (P43246 whole entry, looked up): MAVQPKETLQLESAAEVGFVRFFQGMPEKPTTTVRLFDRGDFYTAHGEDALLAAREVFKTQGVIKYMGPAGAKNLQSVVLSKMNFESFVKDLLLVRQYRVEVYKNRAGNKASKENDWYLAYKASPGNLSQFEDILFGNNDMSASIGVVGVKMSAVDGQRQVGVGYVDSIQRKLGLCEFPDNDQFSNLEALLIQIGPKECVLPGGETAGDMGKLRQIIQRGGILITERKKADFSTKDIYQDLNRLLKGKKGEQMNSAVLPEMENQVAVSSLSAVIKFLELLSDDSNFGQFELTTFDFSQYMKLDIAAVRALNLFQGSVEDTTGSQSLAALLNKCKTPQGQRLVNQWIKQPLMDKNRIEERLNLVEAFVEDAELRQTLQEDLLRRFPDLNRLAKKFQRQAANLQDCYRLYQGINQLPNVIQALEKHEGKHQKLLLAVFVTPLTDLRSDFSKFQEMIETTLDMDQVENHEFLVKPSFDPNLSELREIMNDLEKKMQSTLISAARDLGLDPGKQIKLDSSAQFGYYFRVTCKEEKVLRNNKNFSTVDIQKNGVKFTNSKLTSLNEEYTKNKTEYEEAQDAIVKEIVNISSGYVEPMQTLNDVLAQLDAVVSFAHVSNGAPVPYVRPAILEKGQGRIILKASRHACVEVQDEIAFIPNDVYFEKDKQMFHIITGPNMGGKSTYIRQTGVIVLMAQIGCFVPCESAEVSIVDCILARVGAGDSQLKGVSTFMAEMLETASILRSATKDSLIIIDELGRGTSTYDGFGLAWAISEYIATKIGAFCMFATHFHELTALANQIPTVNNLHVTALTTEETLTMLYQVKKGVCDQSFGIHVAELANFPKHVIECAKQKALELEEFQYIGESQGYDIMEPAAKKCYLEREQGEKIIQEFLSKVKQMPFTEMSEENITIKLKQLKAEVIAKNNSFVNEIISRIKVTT
UniProt Q9BXW6, sequence (Q9BXW6 whole entry, looked up): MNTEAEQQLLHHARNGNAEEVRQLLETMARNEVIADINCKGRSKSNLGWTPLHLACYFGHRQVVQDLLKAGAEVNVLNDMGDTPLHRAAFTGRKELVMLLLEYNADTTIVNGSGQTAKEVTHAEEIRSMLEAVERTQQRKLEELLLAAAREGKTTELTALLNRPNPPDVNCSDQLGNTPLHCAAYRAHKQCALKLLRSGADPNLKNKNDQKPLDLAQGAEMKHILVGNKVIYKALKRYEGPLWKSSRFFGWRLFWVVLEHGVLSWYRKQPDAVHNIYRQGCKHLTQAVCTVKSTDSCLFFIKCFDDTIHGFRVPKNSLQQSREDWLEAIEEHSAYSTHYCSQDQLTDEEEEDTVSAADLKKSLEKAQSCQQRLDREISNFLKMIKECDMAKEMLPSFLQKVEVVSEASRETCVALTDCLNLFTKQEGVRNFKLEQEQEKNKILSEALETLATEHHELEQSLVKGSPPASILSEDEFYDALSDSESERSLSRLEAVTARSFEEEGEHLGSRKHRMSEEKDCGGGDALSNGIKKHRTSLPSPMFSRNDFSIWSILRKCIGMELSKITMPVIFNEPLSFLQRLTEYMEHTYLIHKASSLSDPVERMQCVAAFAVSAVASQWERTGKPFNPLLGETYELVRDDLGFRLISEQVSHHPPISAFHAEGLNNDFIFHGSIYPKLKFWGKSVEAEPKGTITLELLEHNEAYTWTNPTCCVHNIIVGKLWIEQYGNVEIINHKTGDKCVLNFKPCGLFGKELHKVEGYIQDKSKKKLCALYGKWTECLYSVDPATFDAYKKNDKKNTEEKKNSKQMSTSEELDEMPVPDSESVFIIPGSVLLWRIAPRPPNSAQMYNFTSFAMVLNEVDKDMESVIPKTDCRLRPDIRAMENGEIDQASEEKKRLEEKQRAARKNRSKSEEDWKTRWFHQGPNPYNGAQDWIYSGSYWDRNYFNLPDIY
UniProt Q92621, sequence (Q92621 whole entry, looked up): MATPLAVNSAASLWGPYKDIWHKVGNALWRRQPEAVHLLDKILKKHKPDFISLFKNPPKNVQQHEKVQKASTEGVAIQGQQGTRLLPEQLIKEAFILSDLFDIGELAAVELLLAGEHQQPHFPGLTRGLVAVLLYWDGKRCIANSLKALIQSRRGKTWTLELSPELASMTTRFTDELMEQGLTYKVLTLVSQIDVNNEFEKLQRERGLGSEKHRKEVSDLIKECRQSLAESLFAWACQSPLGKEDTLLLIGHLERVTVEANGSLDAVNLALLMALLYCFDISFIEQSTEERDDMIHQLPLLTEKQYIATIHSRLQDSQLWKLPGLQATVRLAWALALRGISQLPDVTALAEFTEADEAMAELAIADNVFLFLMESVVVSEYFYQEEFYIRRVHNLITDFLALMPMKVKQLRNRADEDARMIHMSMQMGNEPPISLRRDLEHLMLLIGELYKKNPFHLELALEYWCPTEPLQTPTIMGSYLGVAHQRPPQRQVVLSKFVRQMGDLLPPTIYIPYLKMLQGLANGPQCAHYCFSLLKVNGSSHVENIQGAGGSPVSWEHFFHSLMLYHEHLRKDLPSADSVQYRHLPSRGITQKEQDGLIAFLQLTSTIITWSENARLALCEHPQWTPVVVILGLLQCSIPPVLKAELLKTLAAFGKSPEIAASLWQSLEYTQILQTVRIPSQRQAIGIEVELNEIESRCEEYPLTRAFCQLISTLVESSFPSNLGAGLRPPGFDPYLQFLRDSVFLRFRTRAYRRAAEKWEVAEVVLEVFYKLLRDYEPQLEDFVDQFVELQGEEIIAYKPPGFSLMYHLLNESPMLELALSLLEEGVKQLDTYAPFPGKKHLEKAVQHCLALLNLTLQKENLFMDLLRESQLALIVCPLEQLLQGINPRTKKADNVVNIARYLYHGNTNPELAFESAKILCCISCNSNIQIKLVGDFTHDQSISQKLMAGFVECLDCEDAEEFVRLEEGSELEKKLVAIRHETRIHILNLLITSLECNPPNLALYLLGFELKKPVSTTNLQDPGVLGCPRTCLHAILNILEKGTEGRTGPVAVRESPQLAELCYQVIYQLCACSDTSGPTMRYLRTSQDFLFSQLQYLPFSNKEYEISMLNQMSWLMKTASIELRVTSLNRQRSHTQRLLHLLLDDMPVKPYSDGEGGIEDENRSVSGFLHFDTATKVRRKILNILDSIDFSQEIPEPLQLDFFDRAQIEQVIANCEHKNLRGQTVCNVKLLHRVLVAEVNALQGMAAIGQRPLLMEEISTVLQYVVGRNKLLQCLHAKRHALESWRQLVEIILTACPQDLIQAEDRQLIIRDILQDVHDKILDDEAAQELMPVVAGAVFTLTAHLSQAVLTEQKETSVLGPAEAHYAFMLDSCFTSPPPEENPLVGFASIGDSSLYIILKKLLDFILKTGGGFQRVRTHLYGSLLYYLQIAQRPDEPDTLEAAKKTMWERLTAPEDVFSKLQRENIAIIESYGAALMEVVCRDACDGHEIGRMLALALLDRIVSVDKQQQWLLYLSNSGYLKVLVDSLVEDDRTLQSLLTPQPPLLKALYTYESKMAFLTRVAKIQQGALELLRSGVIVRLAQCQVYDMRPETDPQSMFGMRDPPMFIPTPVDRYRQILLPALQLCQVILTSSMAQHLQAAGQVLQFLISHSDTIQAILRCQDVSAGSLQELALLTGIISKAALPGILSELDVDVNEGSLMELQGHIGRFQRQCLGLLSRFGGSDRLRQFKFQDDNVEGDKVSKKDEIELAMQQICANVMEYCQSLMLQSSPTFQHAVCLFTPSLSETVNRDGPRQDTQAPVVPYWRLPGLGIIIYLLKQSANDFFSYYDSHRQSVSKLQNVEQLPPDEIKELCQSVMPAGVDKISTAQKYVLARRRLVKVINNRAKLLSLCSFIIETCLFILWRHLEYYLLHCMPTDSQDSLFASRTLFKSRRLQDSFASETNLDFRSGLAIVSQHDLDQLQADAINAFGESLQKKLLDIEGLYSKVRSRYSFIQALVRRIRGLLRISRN
UniProt Q8IXH7, sequence (Q8IXH7 whole entry, looked up): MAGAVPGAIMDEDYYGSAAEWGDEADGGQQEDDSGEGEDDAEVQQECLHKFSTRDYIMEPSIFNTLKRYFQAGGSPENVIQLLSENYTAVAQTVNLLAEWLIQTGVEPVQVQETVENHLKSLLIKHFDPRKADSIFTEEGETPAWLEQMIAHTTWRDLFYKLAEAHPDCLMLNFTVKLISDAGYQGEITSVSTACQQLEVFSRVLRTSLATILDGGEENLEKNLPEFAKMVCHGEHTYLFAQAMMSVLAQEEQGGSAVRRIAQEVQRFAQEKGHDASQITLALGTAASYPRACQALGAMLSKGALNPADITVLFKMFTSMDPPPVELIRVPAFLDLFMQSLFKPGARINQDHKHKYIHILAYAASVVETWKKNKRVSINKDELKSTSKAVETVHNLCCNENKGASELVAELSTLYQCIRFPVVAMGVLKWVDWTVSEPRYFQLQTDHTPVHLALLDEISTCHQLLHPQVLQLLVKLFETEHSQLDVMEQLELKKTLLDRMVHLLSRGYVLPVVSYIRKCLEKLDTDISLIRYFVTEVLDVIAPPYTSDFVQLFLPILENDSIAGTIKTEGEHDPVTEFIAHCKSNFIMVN
UniProt Q9Y639, sequence (Q9Y639 whole entry, looked up): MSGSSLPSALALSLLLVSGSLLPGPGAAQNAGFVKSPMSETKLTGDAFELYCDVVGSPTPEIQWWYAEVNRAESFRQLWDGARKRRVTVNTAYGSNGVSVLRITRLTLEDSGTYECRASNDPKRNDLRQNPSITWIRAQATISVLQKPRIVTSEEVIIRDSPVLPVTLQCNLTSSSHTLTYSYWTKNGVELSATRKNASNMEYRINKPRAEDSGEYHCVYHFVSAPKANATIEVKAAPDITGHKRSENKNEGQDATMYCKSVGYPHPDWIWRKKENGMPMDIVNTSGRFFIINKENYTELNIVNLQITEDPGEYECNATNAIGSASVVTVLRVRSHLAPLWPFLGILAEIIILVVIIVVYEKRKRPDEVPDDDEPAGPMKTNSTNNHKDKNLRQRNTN
UniProt Q5JRK9, sequence (Q5JRK9 whole entry, looked up): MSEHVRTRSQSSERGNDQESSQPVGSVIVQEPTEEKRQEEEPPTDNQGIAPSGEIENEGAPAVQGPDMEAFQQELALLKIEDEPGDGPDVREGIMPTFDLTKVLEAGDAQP

Question: NPTN (UniProt Q9Y639) was tested. Which log2 fold change did it give?
Answer: 0.005 (inactive)

Question: With MXRA7 (UniProt P84157) as the target, how does the log2 fold change read?
Answer: 0 (inactive)

Question: NUP205 (UniProt Q92621) was tested. Which log2 fold change did it give?
Answer: 0.004 (inactive)

Question: For NEBL (UniProt O76041), which log2 fold change is on record?
Answer: 0.019 (inactive)

Question: With NUDT4 (UniProt Q9NZJ9) as the target, how does the log2 fold change read?
Answer: -0.03 (inactive)

Question: For NFAT5 isoform 5 (UniProt O94916), which log2 fold change is on record?
Answer: -0.07 (inactive)

Question: With MSH3 (UniProt P20585) as the target, how does the log2 fold change read?
Answer: 0.034 (inactive)

Question: Which log2 fold change does the source give for NFATC2 (UniProt Q13469) here?
Answer: -0.052 (inactive)

Question: NT5DC2 isoform 2 (UniProt Q9H857) was tested. Which log2 fold change did it give?
Answer: -0.041 (inactive)

Question: With NR2F2 (UniProt P24468) as the target, how does the log2 fold change read?
Answer: 0.107 (inactive)

Question: Which log2 fold change does the source give for PANK1 (UniProt Q8TE04) here?
Answer: 0.014 (inactive)

Question: How did the log2 fold change turn out when PAK4 (UniProt O96013) was run?
Answer: 0.71 (active)

Question: For MSH2 (UniProt P43246), which log2 fold change is on record?
Answer: -0.008 (inactive)

Question: NSUN2 (UniProt Q08J23) was tested. Which log2 fold change did it give?
Answer: -0.004 (inactive)

Question: With MRPS31 (UniProt Q92665) as the target, how does the log2 fold change read?
Answer: -0.002 (inactive)

Question: PBK (UniProt Q96KB5) was tested. Which log2 fold change did it give?
Answer: 0.006 (inactive)

Question: With NOSIP (UniProt Q9Y314) as the target, how does the log2 fold change read?
Answer: 0.009 (inactive)

Question: Which log2 fold change does the source give for MYO1C (UniProt O00159) here?
Answer: -0.013 (inactive)

Question: With NAA30 (UniProt Q147X3) as the target, how does the log2 fold change read?
Answer: 0.019 (inactive)

Question: Which log2 fold change does the source give for MTCH2 (UniProt Q9Y6C9) here?
Answer: -0.005 (inactive)

Question: With PARD3 (UniProt Q8TEW0) as the target, how does the log2 fold change read?
Answer: -0.109 (inactive)

Question: NLRP2 (UniProt Q9NX02) was tested. Which log2 fold change did it give?
Answer: 0.013 (inactive)

Question: How did the log2 fold change turn out when ORC2 (UniProt Q13416) was run?
Answer: 0.009 (inactive)

Question: NOSTRIN (UniProt Q8IVI9) was tested. Which log2 fold change did it give?
Answer: -0.02 (inactive)

Question: With OSBPL1A (UniProt Q9BXW6) as the target, how does the log2 fold change read?
Answer: -0.02 (inactive)

Question: Which log2 fold change does the source give for PAN2 isoform 2 (UniProt Q504Q3) here?
Answer: 0.013 (inactive)

Question: For NOC2L (UniProt Q9Y3T9), which log2 fold change is on record?
Answer: 0.022 (inactive)

Question: N4BP2 (UniProt Q86UW6) was tested. Which log2 fold change did it give?
Answer: 0.036 (inactive)

Question: Which log2 fold change does the source give for NPM3 (UniProt O75607) here?
Answer: -0.012 (inactive)

Question: For PAGE2B (UniProt Q5JRK9), which log2 fold change is on record?
Answer: -0.007 (inactive)

Question: For NOCT (UniProt Q9UK39), which log2 fold change is on record?
Answer: 0.011 (inactive)

Question: NBN (UniProt O60934) was tested. Which log2 fold change did it give?
Answer: 0.013 (inactive)

Question: Which log2 fold change does the source give for MSH6 (UniProt P52701) here?
Answer: 0.011 (inactive)

Question: How did the log2 fold change turn out when NELFCD (UniProt Q8IXH7) was run?
Answer: 0.015 (inactive)

Question: How did the log2 fold change turn out when NARS2 (UniProt Q96I59) was run?
Answer: -0.027 (inactive)

compound: Cc1nc(Nc2ncc(C(=O)Nc3c(C)cccc3Cl)s2)cc(N2CCN(CCO)CC2)n1 [dasatinib]; experiment: as above
In short: as §1

Question: NPTN (UniProt Q9Y639) was tested. Which log2 fold change did it give?
Answer: -0.06 (inactive)

Question: Which log2 fold change does the source give for MXRA7 (UniProt P84157) here?
Answer: 0.03 (inactive)

Question: With NUP205 (UniProt Q92621) as the target, how does the log2 fold change read?
Answer: -0.04 (inactive)

Question: For NEBL (UniProt O76041), which log2 fold change is on record?
Answer: 0.089 (inactive)

Question: With NUDT4 (UniProt Q9NZJ9) as the target, how does the log2 fold change read?
Answer: 0.038 (inactive)

Question: With NFAT5 isoform 5 (UniProt O94916) as the target, how does the log2 fold change read?
Answer: 0.008 (inactive)

Question: For MSH3 (UniProt P20585), which log2 fold change is on record?
Answer: -0.03 (inactive)

Question: NFATC2 (UniProt Q13469) was tested. Which log2 fold change did it give?
Answer: -0.033 (inactive)

Question: For NT5DC2 isoform 2 (UniProt Q9H857), which log2 fold change is on record?
Answer: 0.067 (inactive)

Question: NR2F2 (UniProt P24468) was tested. Which log2 fold change did it give?
Answer: -0.027 (inactive)

Question: PANK1 (UniProt Q8TE04) was tested. Which log2 fold change did it give?
Answer: -0.028 (inactive)

Question: Which log2 fold change does the source give for PAK4 (UniProt O96013) here?
Answer: 0.141 (inactive)

Question: Which log2 fold change does the source give for MSH2 (UniProt P43246) here?
Answer: -0.038 (inactive)

Question: Which log2 fold change does the source give for NSUN2 (UniProt Q08J23) here?
Answer: -0.023 (inactive)

Question: For MRPS31 (UniProt Q92665), which log2 fold change is on record?
Answer: -0.034 (inactive)

Question: With PBK (UniProt Q96KB5) as the target, how does the log2 fold change read?
Answer: -0.035 (inactive)

Question: For NOSIP (UniProt Q9Y314), which log2 fold change is on record?
Answer: -0.018 (inactive)

Question: With MYO1C (UniProt O00159) as the target, how does the log2 fold change read?
Answer: 0.112 (inactive)

Question: NAA30 (UniProt Q147X3) was tested. Which log2 fold change did it give?
Answer: -0.042 (inactive)

Question: MTCH2 (UniProt Q9Y6C9) was tested. Which log2 fold change did it give?
Answer: 0 (inactive)

Question: Which log2 fold change does the source give for PARD3 (UniProt Q8TEW0) here?
Answer: 0.021 (inactive)

Question: How did the log2 fold change turn out when NLRP2 (UniProt Q9NX02) was run?
Answer: -0.019 (inactive)

Question: Which log2 fold change does the source give for ORC2 (UniProt Q13416) here?
Answer: -0.036 (inactive)

Question: How did the log2 fold change turn out when NOSTRIN (UniProt Q8IVI9) was run?
Answer: -0.022 (inactive)

Question: With OSBPL1A (UniProt Q9BXW6) as the target, how does the log2 fold change read?
Answer: -0.044 (inactive)

Question: PAN2 isoform 2 (UniProt Q504Q3) was tested. Which log2 fold change did it give?
Answer: -0.012 (inactive)

Question: NOC2L (UniProt Q9Y3T9) was tested. Which log2 fold change did it give?
Answer: -0.03 (inactive)

Question: For N4BP2 (UniProt Q86UW6), which log2 fold change is on record?
Answer: -0.024 (inactive)

Question: For NPM3 (UniProt O75607), which log2 fold change is on record?
Answer: 0.065 (inactive)

Question: How did the log2 fold change turn out when PAGE2B (UniProt Q5JRK9) was run?
Answer: 0.032 (inactive)

Question: For NOCT (UniProt Q9UK39), which log2 fold change is on record?
Answer: 0.013 (inactive)

Question: For NBN (UniProt O60934), which log2 fold change is on record?
Answer: -0.019 (inactive)

Question: For MSH6 (UniProt P52701), which log2 fold change is on record?
Answer: -0.073 (inactive)

Question: With NELFCD (UniProt Q8IXH7) as the target, how does the log2 fold change read?
Answer: -0.019 (inactive)

Question: How did the log2 fold change turn out when NARS2 (UniProt Q96I59) was run?
Answer: -0.046 (inactive)

compound: Cc1ncc(-c2ccnc(Nc3ccc(S(C)(=O)=O)cc3)n2)n1C(C)C; experiment: as above
In short: as §1

Question: With NPTN (UniProt Q9Y639) as the target, how does the log2 fold change read?
Answer: -0.025 (inactive)

Question: MXRA7 (UniProt P84157) was tested. Which log2 fold change did it give?
Answer: -0.202 (inactive)

Question: Which log2 fold change does the source give for NUP205 (UniProt Q92621) here?
Answer: 0.008 (inactive)

Question: How did the log2 fold change turn out when NEBL (UniProt O76041) was run?
Answer: 0.032 (inactive)

Question: NUDT4 (UniProt Q9NZJ9) was tested. Which log2 fold change did it give?
Answer: -0.002 (inactive)

Question: With NFAT5 isoform 5 (UniProt O94916) as the target, how does the log2 fold change read?
Answer: 0.046 (inactive)

Question: Which log2 fold change does the source give for MSH3 (UniProt P20585) here?
Answer: 0.028 (inactive)

Question: NFATC2 (UniProt Q13469) was tested. Which log2 fold change did it give?
Answer: 0.061 (inactive)

Question: NT5DC2 isoform 2 (UniProt Q9H857) was tested. Which log2 fold change did it give?
Answer: 0.029 (inactive)

Question: With NR2F2 (UniProt P24468) as the target, how does the log2 fold change read?
Answer: -0.125 (inactive)

Question: Which log2 fold change does the source give for PANK1 (UniProt Q8TE04) here?
Answer: -0.05 (inactive)

Question: Which log2 fold change does the source give for PAK4 (UniProt O96013) here?
Answer: 0.264 (inactive)

Question: For MSH2 (UniProt P43246), which log2 fold change is on record?
Answer: -0.01 (inactive)

Question: How did the log2 fold change turn out when NSUN2 (UniProt Q08J23) was run?
Answer: -0.005 (inactive)

Question: How did the log2 fold change turn out when MRPS31 (UniProt Q92665) was run?
Answer: 0.034 (inactive)

Question: With PBK (UniProt Q96KB5) as the target, how does the log2 fold change read?
Answer: 0.017 (inactive)

Question: With NOSIP (UniProt Q9Y314) as the target, how does the log2 fold change read?
Answer: 0.027 (inactive)

Question: How did the log2 fold change turn out when MYO1C (UniProt O00159) was run?
Answer: 0.005 (inactive)

Question: Which log2 fold change does the source give for NAA30 (UniProt Q147X3) here?
Answer: 0.059 (inactive)

Question: With MTCH2 (UniProt Q9Y6C9) as the target, how does the log2 fold change read?
Answer: -0.014 (inactive)

Question: With PARD3 (UniProt Q8TEW0) as the target, how does the log2 fold change read?
Answer: -0.031 (inactive)

Question: How did the log2 fold change turn out when NLRP2 (UniProt Q9NX02) was run?
Answer: 0.007 (inactive)

Question: Which log2 fold change does the source give for ORC2 (UniProt Q13416) here?
Answer: -0.014 (inactive)

Question: Which log2 fold change does the source give for NOSTRIN (UniProt Q8IVI9) here?
Answer: 0.03 (inactive)

Question: With OSBPL1A (UniProt Q9BXW6) as the target, how does the log2 fold change read?
Answer: -0.051 (inactive)

Question: Which log2 fold change does the source give for PAN2 isoform 2 (UniProt Q504Q3) here?
Answer: 0.046 (inactive)

Question: Which log2 fold change does the source give for NOC2L (UniProt Q9Y3T9) here?
Answer: -0.046 (inactive)

Question: N4BP2 (UniProt Q86UW6) was tested. Which log2 fold change did it give?
Answer: -0.043 (inactive)

Question: For NPM3 (UniProt O75607), which log2 fold change is on record?
Answer: 0.049 (inactive)

Question: For PAGE2B (UniProt Q5JRK9), which log2 fold change is on record?
Answer: 0.062 (inactive)

Question: Which log2 fold change does the source give for NOCT (UniProt Q9UK39) here?
Answer: -0.084 (inactive)

Question: With NBN (UniProt O60934) as the target, how does the log2 fold change read?
Answer: 0.037 (inactive)

Question: Which log2 fold change does the source give for MSH6 (UniProt P52701) here?
Answer: -0.002 (inactive)

Question: With NELFCD (UniProt Q8IXH7) as the target, how does the log2 fold change read?
Answer: -0.025 (inactive)

Question: For NARS2 (UniProt Q96I59), which log2 fold change is on record?
Answer: -0.014 (inactive)
